An excerpt weighted towards active compounds, which were near 21% of everything screened.
HCV inhibitor = blocks hepatitis C virus | Huh7.5.1 HCVcc-Cre infection, luciferase reporter, 44 h | Potency, µM (series often up to 41.8 µM), inactives show at the highest dose activity change, negative = inhibition, usual class: inhibitors | 340,000 compounds, 3.4% hits | AID 651820; further: potency means the concentration at half of the fitted maximal effect; on the % scale 0 is the no-effect control and ±100 the full control effect
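Cells seeded at 1,000/well and cultured 4 h, then compounds added followed by HCVcc-Cre virus (~0.5 moi). After 44 h further culture, luciferase substrate was added, plates held 15 min at room temperature, and luminescence read for 15 sec.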
Pf growth 96h = inhibits malaria parasite growth, 96 h; 320,000 compounds, 6.9% hits; P. falciparum luciferase reporter growth, 96 h; Potency, µM (doses to about 28.7 µM), for inactives: at the top dose activity change, negative = inhibition, actives largely listed as inhibitors; further: potency means the concentration at half of the fitted maximal effect; on the % scale 0 is the no-effect control and ±100 the full control effect
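Infected RBCs, 2% Hct / 0.05% parasitemia final; luciferase-reporter P. falciparum; cpd 96 h, 37 C, 5% CO2; luciferase detection reagent; luminescence.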
Pf growth 48h = inhibits P. falciparum growth in the first generation, 48 h; P. falciparum luciferase growth in erythrocytes, 48 h; Potency, µM (titrated, usually from 28.7 µM), for the others: at the top dose activity change, negative = inhibition, actives largely listed as inhibitors; 310,000 compounds, 5.9% hits; further: potency means the concentration at half of the fitted maximal effect; on the % scale 0 is the no-effect control and ±100 the full control effect
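Firefly luciferase activity from engineered P. falciparum reports growth; inhibitors lower the luminescent signal. Cultures contained 2% hematocrit erythrocytes at 0.1% final parasitemia.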
Cycloheximide cs = affects cycloheximide protein synthesis inhibition readout, counter-screen. max response, %. cell reporter, cycloheximide protein synthesis inhibition counterscreen. 300,000 compounds, 12% hits. AID 2314; in the data active means max response mostly above about 13%, no sharp cut-off; inactive means mostly below about 14%; further: read at 38.3 µM for the half of the compounds with a filed dose; 0% is about no effect
HCMV antiviral = human cytomegalovirus inhibition; activity change, negative = inhibition, % at 57.5 µM; 410,000 compounds, 4.5% hits; HFF cells, HCMV-luciferase reporter, 72 h; active compounds read low; in the data active means activity change below about -60%; inconclusive means no clear call, values can overlap the other calls; inactive means above about -39%; further: on the % scale 0 is the no-effect control and ±100 the full control effect
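Two-dose cell screen: HFF monolayers treated with compounds and infected with luciferase-expressing HCMV at 1 PFU/cell, 72 h at 37C, then lysed for luciferase measurement.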
Shiga toxin inh = Shiga toxin inhibition; Vero cells, Shiga toxin protein synthesis inhibition reporter; inhibition, % at 38.7 µM; 290,000 compounds, 9.2% hits; AID 2315; in the data active means inhibition mostly above about 28%, no sharp cut-off; inactive means mostly below about 43%; further: 0% is about no effect
An asterisk follows results filed as active; ? = inconclusive; / = no result shown; [ ] = another dose, or the depositor's remark. Unless noted, the call rests on the fitted dose curve; in most records, active means well fitted inhibition curve with a large enough effect; inconclusive means small, poorly fitted or top-dose-only effect, or another doubt; inactive means no such curve, though single readings can be large or run the other way.

SMILES	HCV inhibitor	Pf growth 96h	Pf growth 48h	Cycloheximide cs	HCMV antiviral	Shiga toxin inh
CC(=O)c1ccc(Nc2cc(C)nc3nc(Cc4ccc(Cl)cc4)nn23)cc1	/	/	/	/	-30	/
CC[C@H]1CC2CN3CCc4c([nH]c5cc(OC)ccc45)[C@](C(=O)OC)(C2)[C@H]13	35µM*	/	/	/	/	/
COc1cc(C2c3[nH]c4ccccc4c3C[C@@H]3C(=O)N(Cc4ccco4)CC(=O)N23)cc(OC)c1OC (stereo partly specified)	4%	3.7µM*	2.3µM*	-5	-12	-2
COc1ccc(CCNC(=O)CSc2cn(CCNC(=O)c3ccccc3F)c3ccccc23)cc1OC	/	/	/	/	-20	/
O=C(CSc1ccsc1[N+](=O)[O-])NC1CCCC1	5%	?	-12%	7	?	13
Cc1cc(C(=O)NC2CCCCC2)c(C)o1	-15%	42%	-4%	/	-17	/
COc1ccc2c(c1)[nH]c1c(=O)n(Cc3ccco3)cnc12	?	42%	26%	13*	10	39
COC(=O)C1=C(c2ccccc2OCc2ccccc2)C[C@@H]2CC[C@H]1N2C	/	/	/	/	-20	/
O=C(CC1c2ccccc2C=C(c2ccsc2)N1c1ccc(-c2cccnc2)cc1)C1CC1 (stereo unspecified)	/	/	/	/	-79*	/
COc1ccc(S(N)(=O)=O)cc1C(=O)OCC(=O)Nc1sccc1C#N	-1%	/	/	/	8	/
Cc1ccc(C2CC(=O)n3nc(-c4cccc(C)c4)nc3S2)cc1 (stereo unspecified)	/	/	/	/	2	/
CCc1ccc(NC(=S)Nc2cccc(OC)c2)cc1	6%	?	16%	16*	-6	67*
COc1ccc(CNC(=O)O[C@]23C[C@H]4C(=O)N(c5ccccc5)C(=O)[C@H]4C[C@@]2(O)CN(S(=O)(=O)c2ccc(C)cc2)C3)cc1OC	/	/	/	/	-8	/
CNS(=O)(=O)c1cn(CC(=O)Nc2ccc(F)cc2F)cc1S(=O)(=O)NC	/	/	/	/	0	/
Cc1ccc(NC(=O)Nc2cccs2)cc1	3%	7.4µM*	56%	28*	77	64*
CCC(=O)NNc1ncnc2c1cnn2-c1ccc(C)c(Cl)c1	/	/	/	/	-8	/
CCOc1cc2c(cc1OCC)-n1cccc1C(c1ccccc1F)NC2 (stereo unspecified)	-13%	?	8.3µM*	2	0	-15
Cc1c(/C=N/NC(=O)c2cccs2)c2ccccc2n1Cc1ccccc1Cl	?	?	?	23*	-81*	30*
O=C(NCCC1=CCCCC1)c1cnc2n(c1=O)CCS2	-36%	-10%	95%	41*	20	41*
CCS(=O)(=O)c1ncc(Cl)c(C(=O)N2CCN(c3ccc(OC)cc3)CC2)n1	/	/	/	/	-99*	/
O=C(OCC(=O)N1CCc2ccccc21)c1ccccc1[N+](=O)[O-]	?	24%	103%	/	-15	/
O=C(NCCC1=CCCCC1)C1CCN(C(=O)N2CCOc3ccccc32)CC1	/	/	/	/	14	/
Cc1[nH]c(/C=C2\C(=O)Nc3ccc(S(=O)(=O)N(C)c4cccc(Cl)c4)cc32)c(C)c1C(=O)N1CCN(C)CC1	/	/	/	-5	/	-7
C/C(=N/NS(=O)(=O)c1ccc(Cl)cc1)c1cccc(NC(=O)c2ccncc2)c1	-24%	0%	?	6	11	-1
COc1ccccc1NC(=S)N1CCn2cccc2C1c1cccnc1 (stereo unspecified)	-16%	?	?	-1	-17	-2
SMILES	HCV inhibitor	Pf growth 96h	Pf growth 48h	Cycloheximide cs	HCMV antiviral	Shiga toxin inh
COc1cc(OC)c2c(C)c(CC(=O)N3CCCCC3)c(=O)oc2c1	/	/	/	/	-7	/
Nc1ccc(Br)c[n+]1Cc1cccc2cccnc12	-4%	10µM*	?	-4	-20	-12
CCOC(=O)CN1C(=O)N[C@@H](CCc2ccccc2)[C@@H](C(=O)OC)[C@H]1C	17%	/	/	/	-5	/
O=C1C2C3C=CC(CO)(O3)C2C(=O)N1c1ccc(-c2ccccc2)cc1 (stereo unspecified)	/	14%	46%	23*	/	46
COc1cccc(C(=O)Nc2ccc(N3CCN(Cc4ccccc4)CC3)cc2)c1	?	?	/	13	?	43*
O=C1OC(COc2ccc(Br)cc2)CN1c1ccccc1 (stereo unspecified)	11%	-2%	21%	-1	20	-13
O=C(Nc1ccccn1)c1cc2cc([N+](=O)[O-])ccc2s1	2%	252%	98%	40*	-1	79*
CCNc1nc(Cl)nc(NNC(=O)C(C)Oc2ccccc2)n1 (stereo unspecified)	0%	?	12%	1	-7	-9
CN(C)C1(CNC(=O)c2ccc(NS(=O)(=O)c3ccc(Cl)c(Cl)c3)cc2)CCCCC1	?	13µM*	12µM*	/	-8	/
Cn1c(-c2csc(-c3cccc(C(F)(F)F)c3)n2)n[nH]c1=S	8%	0%	?	6	-84*	32
COc1cccc(/C=N/NC(=O)c2cnccn2)c1OC	7%	141%	10%	17*	5	50*
O=C(Nc1ccccc1-c1ccccc1)NC1CC2CCCC(C1)N2CCc1ccccc1 (stereo unspecified)	?	?	5.2µM*	0	-29	-14
C(=N\Nc1cc(N2CCCCC2)ncn1)/c1ccco1	-2%	-8%	41%	28*	33	38*
COc1cc(C(=O)NCC(c2cccnc2)N2CCN(C)CC2)cc(OC)c1OC (stereo unspecified)	-14%	-8%	-2%	-2	-33	3
O=C1CCc2cc(S(=O)(=O)NCCCC(=O)N3CCN(Cc4ccc5c(c4)OCO5)CC3)ccc2N1	4%	13µM*	-46%	-2	-10	19
CSc1nc(-c2ccccc2)nc2ccccc12	/	/	/	/	33	/
CCCCc1cc(=O)oc2c3c(cc(OCC(=O)NCCCO)c12)OC(C)(C)CC3	?	?	?	-4	48	-6
CSCCC(NS(=O)(=O)c1ccc2c(c1)oc(=O)n2C)C(=O)NCc1cccs1 (stereo unspecified)	11%	20%	-3%	-2	-4	-16
C/C(=N\Nc1nc(N2CCCCC2)nc(N2CCOCC2)n1)c1ccccc1O	?	-2%	12µM*	-2	?	24
Cc1ccccc1NC(=O)CN1CCCC1	/	/	/	/	-22	/
COCC(C)NC(=O)CSc1nc2ccccc2c(=O)n1CCc1ccc(S(N)(=O)=O)cc1 (stereo unspecified)	/	?	?	-2	-13	1
CCOc1ccc(OCCCC(=O)NC2=NCCS2)cc1	-11%	/	0%	-7	13	-19
O=C(Cn1nnc2ccccc21)N1CCCCC1	15%	101%	-5%	10	-2	13
CC(C)OCCCNC(=O)c1cc(S(=O)(=O)N2CCc3ccccc32)cn1C	-14%	10%	-5%	1	5	-5
Cc1nc(N2CCN(S(=O)(=O)c3ccccc3)CC2)c2c3c(sc2n1)CC(C)CC3 (stereo unspecified)	-4%	10µM*	?	-1	29	9
COCCn1c(SCC(=O)c2c(N)n(C3CC3)c(=O)[nH]c2=O)nnc1-c1cccc(C)c1	5%	8.3µM*	8.3µM*	/	0	/
Cc1ccccc1N1CCN(CCCN2C(=O)CC(=C(c3ccccc3)c3ccccc3)C2=O)CC1	?	2%[5.75 µM]	-1%	-2	19	-10
COc1cccc(OCC(=O)Nc2cc(Cl)ccc2Oc2ccccc2)c1	?	?	?	-1	-38	-9
Cc1cccc2sc(NC(=O)c3cc(S(=O)(=O)N(C)C)ccc3N3CCCC3)nc12	-9%	?	?	1	22	-8

Bioassay records: PubChem, National Center for Advancing Translational Sciences (NCATS)
